Whole data set: some 110,000 compounds, median “z-score” near -0.1, cut for the highest 2% near 2. This excerpt belongs to a sample that is enriched for the highest values. The source made the active and inactive calls.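 The calls were made as follows: active = z-score in the third read window above 3 or below -3; inactive = the rest.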

For the assay, the target named is Metabotropic glutamate receptor 8 (Rattus norvegicus) (UniProt P70579). As to the kind of experiment: rat mGluR8 modulators via GIRK flux, primary screen, cell-based, thallium flux, HTS (AID 488969). Conditions: HEK293 rat mGluR8, GIRK (G protein-gated inwardly rectifying potassium channel) thallium flux, FluoZin2; at 10 µM; stronger effect = higher value; submaximal glutamate (EC20) added with thallium.
Metabotropic glutamate receptor 8 (Rattus norvegicus), sequence (P70579 whole entry, looked up): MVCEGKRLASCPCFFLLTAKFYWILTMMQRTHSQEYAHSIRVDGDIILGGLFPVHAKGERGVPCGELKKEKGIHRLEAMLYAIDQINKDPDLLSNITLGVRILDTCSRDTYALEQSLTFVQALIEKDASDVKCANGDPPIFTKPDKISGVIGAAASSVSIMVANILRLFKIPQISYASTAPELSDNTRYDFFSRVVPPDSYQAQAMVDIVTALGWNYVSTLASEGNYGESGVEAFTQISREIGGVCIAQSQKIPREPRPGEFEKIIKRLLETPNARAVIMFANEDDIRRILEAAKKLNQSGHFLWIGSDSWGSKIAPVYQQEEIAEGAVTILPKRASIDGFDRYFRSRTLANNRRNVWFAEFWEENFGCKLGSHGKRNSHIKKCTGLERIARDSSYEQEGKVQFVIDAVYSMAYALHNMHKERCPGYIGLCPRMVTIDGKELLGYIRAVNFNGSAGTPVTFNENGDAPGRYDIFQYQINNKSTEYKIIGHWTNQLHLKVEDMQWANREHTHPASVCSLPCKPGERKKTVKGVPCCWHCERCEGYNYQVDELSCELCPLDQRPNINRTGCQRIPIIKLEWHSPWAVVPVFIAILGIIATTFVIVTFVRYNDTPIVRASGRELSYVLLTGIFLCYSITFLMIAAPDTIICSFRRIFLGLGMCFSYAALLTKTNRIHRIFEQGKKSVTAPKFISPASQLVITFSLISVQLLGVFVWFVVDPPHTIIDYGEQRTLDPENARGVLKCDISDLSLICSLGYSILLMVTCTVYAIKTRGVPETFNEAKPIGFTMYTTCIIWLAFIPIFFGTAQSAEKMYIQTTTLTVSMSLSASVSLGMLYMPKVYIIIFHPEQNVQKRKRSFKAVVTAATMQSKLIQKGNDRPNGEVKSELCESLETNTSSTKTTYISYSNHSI
With `Cc1occc1C(=O)N/N=C/C1=C(N2CCOCC2)C(=C\c2ccc(Cl)cc2Cl)/CC1`, the z-score was found to be 0.0547.

In turn, `Cc1cc(C)cc(C(=O)N2CCCCCC2)c1` registered a z-score of 0.076.

In turn, `Cc1ccc(S(=O)(=O)Nc2ccc3nc(C)sc3c2)cc1` gave a z-score of -0.613.

`O=C1/C(=C\c2ccc(-c3ccccc3Cl)o2)SC(=S)N1CC1CCCO1` (stereo not drawn) came in with a z-score of 0.755.

Consider `Cc1nc2sccc2c(=O)n1-c1cccc(Cl)c1`, for which the z-score was -0.144.

As to `CC1(C)CC(=O)C2=C(C1)Nc1cc3c(cc1C2c1ccc2c(c1)OCO2)OCO3` (stereo not drawn), the z-score was -0.639.

Turning to `CC(C)(C)C1CCC(OCC(O)CN2CCN(c3ccccc3)CC2)CC1` (stereo not drawn), the z-score came to -0.235.

Turning to `Cc1cc(NC(=O)c2ccc(COc3ccc(Cl)c(C)c3)o2)no1`, the z-score is -0.225.

For the molecule `O=C1CCCc2sccc2N1`, the z-score stood at -0.164.

Consider `Cc1cc(Nc2ccccc2)n(-c2ccccc2)n1`, for which the z-score is 0.00239.

Molecule `Cc1ccc(S(=O)(=O)N2CCN(c3ccc(C(F)(F)F)cc3[N+](=O)[O-])CC2)cc1` registered a z-score of -0.0811.

For `c1cncc(-c2nnc(-c3ccco3)o2)c1`, the z-score was found to be -0.101.

On to `O=C(NNC(=O)C1COc2ccccc2O1)c1ccccc1` (stereo not drawn), for which the z-score was determined as 0.0265.

Turning to `Cc1c(C(=O)N2CCOCC2)[nH]c2c1C(=O)CC(c1ccc(Cl)cc1)C2` (stereo not drawn), the z-score worked out at -0.803.

As for `Cc1nc2cc(-c3ccc(Cl)cc3)nn2c(C)c1CCC(=O)NCc1ccco1`, the z-score is -0.0434.

`CC(C)(NC(=O)N1CCOCC1)c1cccc(C(C)(C)NC(=O)N2CCOCC2)c1` gave a z-score of -0.126.

Take `CCOC(=O)N1CCN(CC(=O)Nc2ccc(C)c(Br)c2)CC1`: the z-score is -0.241.

Molecule `Cc1cc(NC(=O)CCC(=O)NNC(=O)c2ccc(C(C)(C)C)cc2)no1` had a z-score of -0.141.

As for `COC(=O)C1=NN(C(=O)c2ccc(C)cc2)C(O)(c2ccc(Cl)cc2)C1` (stereo not drawn), the z-score is 8.48 (active).

On to `O=C(NC(=S)N1CCN(c2ccc([N+](=O)[O-])cc2Cl)CC1)c1ccco1`, for which the z-score was determined as 1.05.

As for `Fc1ccc(NC(=S)NCc2ccccc2Cl)cc1`, the z-score is 1.74.

On to `O=C(O)c1ccccc1NS(=O)(=O)c1cccc(C(F)(F)F)c1`, for which the z-score stood at -0.814.

`CN=C1c2cc3cc(OC)ccc3n2CCN1C` showed a z-score of 0.371.

The molecule `O=C(CCCOc1ccc(Cl)cc1Cl)N1CCCc2ccccc21` had a z-score of -0.0365.

On to `Cc1cccc(/C(N)=N/OC(=O)c2ccc(Cl)cc2Cl)c1`, for which the z-score came to -0.137.

`Cc1ccc(NC(=S)N2CCN(Cc3ccc4c(c3)OCO4)CC2)c(C)c1`: the z-score turned out to be -0.407.

Molecule `CCN(CC)S(=O)(=O)c1ccc(/C=C/C(=O)Nc2ccc(F)c(F)c2F)cc1` gave a z-score of -0.0872.

For the molecule `CCCCc1ccc(-c2nc(N)n[nH]2)cc1`, the z-score is 2.99.

In turn, `Cc1cc(NC(=O)c2ccc(N3C(=O)CCC3=O)cc2)no1` displayed a z-score of 0.412.

Take `COc1cc(/C=C2\SC(c3ccc(C)cc3)=NC2=O)ccc1O`: the z-score turned out to be -0.769.

The molecule `Cc1nc(N2CCOCC2)c(C#N)c2c1COC(C)(C)C2` returned a z-score of -0.387.

On to `O=S(=O)(c1ccc(Oc2ccc(Cl)cc2)c(S(=O)(=O)N2CCCCC2)c1)N1CCCCC1`, for which the z-score came out at -0.278.

`CCOC(=O)C1=C(O)/C(=C\c2cccc(OC)c2)N=C1C` came in with a z-score of -0.194.

`CC(=O)c1ccc(N2CCN(C(=S)Nc3cccc(Cl)c3)CC2)cc1` had a z-score of -0.152.

In the case of `C/C(Cl)=C\Cn1c(NCCCn2ccnc2)nc2c1c(=O)n(C)c(=O)n2C`, the z-score amounted to -0.632.

As for `CC1CCCN(S(=O)(=O)c2ccc(C(=O)Nc3nnc(-c4ccccc4Cl)o3)cc2)C1` (stereo not drawn), the z-score is 3.98 (active).

In turn, `Cc1cccc(C)c1Nc1c(-c2ccsc2)nc2ncccn12` came in with a z-score of -0.464.

Regarding `Cc1ccccc1-n1c(-c2csc3ccccc23)n[nH]c1=S`, the z-score was determined as 0.627.

`O=c1c2cccnc2[nH]c(=S)n1CCCN1CCN(c2ccc(F)cc2)CC1` had a z-score of 0.723.

`COc1c(F)c(F)c(C(=O)Nc2ccc3oc(-c4ccncc4)nc3c2)c(F)c1F` registered a z-score of -0.29.

In turn, `CCOC(=O)c1ccccc1NC(=O)Nc1ccc(OC)c(OC)c1` gave a z-score of 0.154.

For `CCCCOC(=O)c1ccc(NC(=O)c2cnccn2)cc1`, the z-score amounted to 0.00424.

As to `O=[N+]([O-])c1ccc(OCC(O)CN2CCN(c3ccccc3F)CC2)cc1` (stereo not drawn), the z-score is -0.357.

Take `NC(=O)c1sc2nc(-c3ccco3)ccc2c1N`: the z-score is -0.321.

For `COc1ccc(NC(=O)C23CC4CC(C2)CC(n2cnc(Br)n2)(C4)C3)cc1Cl`, the z-score was -0.254.

Take `COc1ccc(NC(=S)SC)cc1OC`: the z-score is 3.35 (active).

For `S=C(Nc1ccccc1Cl)Nc1ccc(Cl)cc1Cl`, the z-score was 5.05 (active).

`CCc1ccc(/C=C(\Cl)c2nc3cc(Cl)ccc3c(=O)[nH]2)cc1`: the z-score was 0.511.

The molecule `CN(C)c1nc(Oc2ccc(N)cc2)nc(N(C)C)n1` had a z-score of 0.322.

For the molecule `c1ccc(-n2cccc2CNC2CCCCC2)cc1`, the z-score was 2.02.

The molecule `CC(C)NC(=O)C12CC3CC(C1)CC(n1cnc(Cl)n1)(C3)C2` returned a z-score of -0.0733.

With `c1nc(N2CCOCC2)c2c3c(sc2n1)CCCC3`, the z-score was -0.441.

`c1ccc(C(c2ccccc2)N2CCN(c3nc4ccccc4n4cnnc34)CC2)cc1`: the z-score is -0.222.

In the case of `CC(C)(C)Nc1nc2nonc2nc1NC(C)(C)C`, the z-score is -0.28.

On to `Cc1ccc(OCCCSc2ncccn2)cc1C`, for which the z-score was determined as -0.106.

On to `COc1ccc2c(=O)c3c(=O)n(Cc4ccco4)c(-c4ccco4)nc3oc2c1`, for which the z-score is -0.397.

With `CCOc1ccc2nc(/N=C/c3c(C)[nH]n(-c4ccc(C)cc4)c3=O)sc2c1`, the z-score is 10.6 (active).

`O=C(COc1ccccc1)NCCc1cn2ccsc2n1`: the z-score came to 0.183.

Consider `Cc1cccc(CN(CC(=O)N/N=C/c2ccco2)S(=O)(=O)c2ccc(Cl)cc2)c1`, for which the z-score stood at 0.848.

In turn, `O=C(COc1ccccc1)Nc1nccs1` registered a z-score of 1.35.

Turning to `CCCCN(CCCC)C(=S)NC(=O)C(C)(C)C`, the z-score was 5.35 (active).

As for `Cc1ccc(C2CC2C(=O)NNC(=S)Nc2ccc(Cl)cc2)cc1` (stereo not drawn), the z-score is 4.55 (active).

The molecule `Cc1nc(C)c(C(=O)Nc2ccccc2-c2ccccc2)o1` displayed a z-score of -0.0653.

In the case of `COc1cc(/C=C(\C#N)c2nc(-c3cc4ccccc4oc3=O)cs2)ccc1O`, the z-score was -2.33.

For the molecule `CCN(CC)CCNC(=O)c1cc2c(=O)n(C)c3ccccc3c2n1C`, the z-score turned out to be 1.25.

In the case of `CCOC(=O)CSc1cc(CSc2ccccc2)nc(-c2ccccc2)n1`, the z-score is 4.85 (active).

As to `COc1ccc(C(=O)/C=C/c2cn(CC(O)CN3CCOCC3)c3ccccc23)cc1` (stereo not drawn), the z-score was -0.177.

As to `O=C1CC(c2ccncc2)c2cc3c(cc2N1)OCO3` (stereo not drawn), the z-score was 0.106.

On to `O=C(CSc1nc(-c2ccccc2)cc(=O)[nH]1)N1CCc2ccccc21`, for which the z-score was 9.86 (active).

For `Cc1cc(C)c2c(N)c3ccccc3nc2n1`, the z-score stood at -0.0162.

As for `CC(=O)c1cc2c(cc1NC(=O)CCC1CCCC1)OCO2`, the z-score is 0.181.

As for `CCCCOC(=O)c1ccc(NC(=O)c2cc(Cl)ccc2OC)cc1`, the z-score was determined as -0.0115.

`CC1(C)Cc2nc(NCCN3CCOCC3)c(C#N)cc2CO1`: the z-score was 7.19 (active).

For the molecule `COc1cccc(NC(=O)CC2COc3ccccc3O2)c1` (stereo not drawn), the z-score was 5.36 (active).

Molecule `Cc1cc2cc(CN(CC3CCCO3)C(=S)Nc3ccccc3)c(=O)[nH]c2cc1C` (stereo not drawn) showed a z-score of -0.235.

Molecule `Cc1ccc(C(=O)NC(=S)Nn2cnnc2)cc1` registered a z-score of -0.262.

Turning to `CSC1=NSC2=NC(=O)/C(=C/c3coc4ccccc4c3=O)C(=N)N12`, the z-score was 10.4 (active).

`CC(=O)N(c1nc(CCl)cs1)c1c(C)cc(C)cc1C` had a z-score of 1.43.

For the molecule `CCN(CC)S(=O)(=O)c1cc(C(=O)OCC(=O)NC2CCCc3ccccc32)ccc1C` (stereo not drawn), the z-score is -0.154.

`S=C(NCCc1ccccc1)N/N=C/c1ccccc1Cl` returned a z-score of 0.283.

On to `CC(C)(C)NC(=O)COC(=O)c1ccccc1OCC(=O)Nc1ccc(Br)cc1`, for which the z-score was -0.154.

With `O=C(C1CCCO1)N1N=C(c2ccc(Br)cc2)CC1c1ccco1` (stereo not drawn), the z-score was -0.195.

For `Cn1c(=O)c2c(nc3sccn32)n(C)c1=O`, the z-score is 3.7 (active).

As for `CCN(CC)CC(O)COc1ccc2c(c1)OCO2` (stereo not drawn), the z-score worked out at -0.199.

For `O=C1c2ccccc2C(=O)N1CCn1c(=O)oc2ccccc21`, the z-score amounted to 1.56.

`CC(C)(C)NC(=O)c1nc2ccccc2s1` had a z-score of 0.283.

In the case of `CC(=O)NC12CC3CC(CC(CC(=O)O)(C3)C1)C2`, the z-score stood at 0.634.

`O=C(C1CCCN1S(=O)(=O)c1cccc2cccnc12)N1CCc2ccccc2C1` (stereo not drawn) gave a z-score of -0.115.

For `CCOc1cc(C2NN=C(c3ccc(C)cc3)S2)ccc1O` (stereo not drawn), the z-score was 8.33 (active).

On to `Cc1cc(NC(=O)c2cccc(S(=O)(=O)N3CCCCCC3)c2)no1`, for which the z-score is 0.223.

`CCOc1ccccc1C(=O)N(Cc1ccccc1)Cc1cc2cc3c(cc2[nH]c1=O)OCCO3`: the z-score stood at 0.283.

On to `Cc1ccc(Cl)cc1NC(=S)NCc1cccn1C`, for which the z-score is 6.81 (active).

Turning to `Cc1nn(-c2ccccc2)c(Cl)c1/C=C1\SC(=S)NC1=O`, the z-score was -0.842.

In turn, `CCn1c(SCC(N)=O)nnc1-c1ccc(S(=O)(=O)N2CCN(C)CC2)cc1` registered a z-score of -0.217.

Consider `COc1ccccc1N1CCN(C(CNC(=O)c2ccc3c(c2)OCO3)c2cccnc2)CC1` (stereo not drawn), for which the z-score is 0.0309.

The molecule `C=CCN1C(=Nc2cccnc2)SCC1(O)c1ccc(C)cc1` (stereo not drawn) registered a z-score of 2.38.

Take `COc1c2occc2c(OC)c2c(=O)cc(C(F)(F)F)oc12`: the z-score was 2.92.

As to `NC(Cc1ccc2nsnc2c1)C(=O)O` (stereo not drawn), the z-score is 0.179.

For `S=c1[nH]nc(-c2ccc3ccccc3n2)n1-c1ccc(Cl)cc1`, the z-score is 0.934.

The molecule `CC1(C)Cc2nc3[nH]c(=S)n(-c4ccccc4)c(=O)c3cc2CO1` returned a z-score of -0.126.

Take `Cc1ccc(-c2ccnc(=S)[nH]2)cc1`: the z-score was 0.997.

Take `Cc1cc([N+](=O)[O-])ccc1NC(=S)NC(=O)C(c1ccccc1)c1ccccc1`: the z-score stood at 0.175.

The molecule `CCCN1C(=O)/C(=C/c2ccco2)SC1=Nc1ccc(OC)cc1` yielded a z-score of -0.105.

In the case of `COc1ccc(/C(N)=N/OC(=O)Oc2ccccc2)cc1OC`, the z-score was -0.183.

On to `O=C(N/N=C\c1cc(Br)cs1)C1COc2ccccc2O1` (stereo not drawn), for which the z-score turned out to be 2.32.

As to `CCOc1ccccc1N1CCN(C(=S)NC(=O)C23CC4CC(CC(C4)C2)C3)CC1`, the z-score is 4.1 (active).

`COc1ccc(Cn2c(-c3ccco3)nc3oc4cc(OC)ccc4c(=O)c3c2=O)cc1` returned a z-score of 2.22.

`CSC1=N/C(=C\c2ccc(F)cc2)C(=O)S1` registered a z-score of -0.817.

Regarding `CCOC(=O)c1sc(NC(=S)NC(=O)c2ccccc2)c(C(=O)OCC)c1C`, the z-score is 0.582.

On to `Cc1cc([N+](=O)[O-])cc(C)c1OCC(=O)N/N=C/c1ccc(OC(=O)c2ccccc2)cc1`, for which the z-score is -0.0495.

`CCOc1ccc(C(=O)Nc2cc(=O)n(C)c(=O)n2C)cc1` registered a z-score of -0.395.

For `O=c1c2ccccc2[nH]c(=S)n1Cc1cccs1`, the z-score was found to be 2.21.

`COc1cccc(C2CC(c3ccc(Cl)cc3)n3nc(N)nc3N2)c1` (stereo not drawn): the z-score was 0.802.

(Values after PubChem BioAssay AID488969 (Vanderbilt High Throughput Screening Facility, 2010).)
